{
  "source": "PubChem BioAssay (NCI)",
  "note": "Compounds without any hit were thinned out: in the full panel of roughly 83,000, 20% have a hit.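 Assay: single dose, 48 h. Readout: percent growth (0 = no net growth; negative = cell death). Active: <10.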 Calls of active or inactive are those of the source.",
  "data": [
    {"system": "U251 CNS", "assay": "NCI-60 one-dose screen, 48 h (100 = growth as untreated, 0 = no growth, -100 = all killed)", "details": "10 µM unless noted", "values": [
      {"compound": "O=S(=O)(Nc1ccsc1-c1nc(-c2ccccc2)no1)c1cc(Cl)cc(Cl)c1", "growth": "97.8% (inactive)"},
      {"compound": "C[C@H]1[C@H]2C3=CC[C@@H]4[C@@]5(C)C/C(=C/c6ccncc6)C(=O)C(C)(C)[C@@H]5CC[C@@]4(C)[C@]3(C)CC[C@@]2(C(=O)N2CCN(C)CC2)CC[C@@H]1C", "growth": "68.8% (inactive)"},
      {"compound": "C=C1C(=O)O[C@H]2[C@H]1CC/C(C(=O)NCCCCCCCCNC(=O)/C1=C/CC[C@@]3(C)O[C@H]3[C@H]3OC(=O)C(=C)[C@@H]3CC1)=C\\CC[C@@]1(C)O[C@@H]21", "growth": "95.6% (inactive)"},
      {"compound": "CC(C)OC(=O)NNC(=O)c1ccncc1", "growth": "98.1% (inactive)"},
      {"compound": "COc1cc2c(=O)n(CCCn3ccnc3)c3c4cc5c(cc4ccc3c2cc1OC)OCO5", "growth": "-2.14% (active)"},
      {"compound": "COc1cc(/C=C/c2nc(Nc3ccc(S(=O)(=O)Nc4cc(C)on4)cc3)c3ccccc3n2)ccc1O", "growth": "61.4% (inactive)"},
      {"compound": "C[C@@H]1CC[C@@H]2[C@@H]1[C@H](OC(=O)/C=C/c1ccccc1)[C@]1(CCCOCCOCCOCCOC(=O)CCCC[C@@H]3SC[C@@H]4NC(=O)N[C@@H]43)C[C@@H](OC(=O)CO)[C@@]2(C)O1", "growth": "105% (inactive)"},
      {"compound": "O=C(CCCCCCCn1cc(-c2cccnc2)nn1)Nc1ccccc1-c1ccccc1", "growth": "31.1% (inactive)"},
      {"compound": "O=C(NCc1cn(Cc2cccc(Oc3ccccc3)c2)nn1)c1cccnc1NCc1ccc(Cl)cc1", "growth": "21.2% (inactive)"},
      {"compound": "CCOC(=O)c1c(C)nc2c(c1N)/C(=C/c1ccc(OC)cc1)C(=O)N2Cc1ccc(F)cc1", "growth": "-81.5% (active)"},
      {"compound": "O=C(O)c1ccc(CO)o1", "growth": "91.8% (inactive)"},
      {"compound": "CN(C)CN1CCN(c2ccc3nc(-c4ccc5nc(-c6ccc(C(F)(F)F)cc6)[nH]c5c4)[nH]c3c2)CC1", "growth": "60% (inactive)"},
      {"compound": "COc1ccc(-c2nc3ccccn3c2/C=C/C(=O)c2cc(OC)c(OC)c(OC)c2)cc1", "growth": "36% (inactive)"},
      {"compound": "Cc1nc(Nc2ccc(S(=O)(=O)Nc3cc(C)on3)cc2)c2ccccc2n1", "growth": "101% (inactive)"},
      {"compound": "C#C[C@]1(O)CC[C@H]2[C@@H]3CC=C4c5sc(N=C(N)N)nc5CC[C@]4(C)[C@H]3CC[C@@]21C", "growth": "-14.9% (active)"},
      {"compound": "Clc1ccc2[nH]c3c(NCCCN4CCOCC4)ncnc3c2c1", "growth": "69.6% (inactive)"},
      {"compound": "Cc1cc(C(c2ccccc2)c2ccccc2)ccc1NS(=O)(=O)c1ccccc1", "growth": "94.6% (inactive)"},
      {"compound": "COc1cc(NC(=O)c2cccc(-c3cc(=O)c4c(O)c(OC)c(OC)cc4o3)c2)cc(OC)c1OC", "growth": "44.8% (inactive)"},
      {"compound": "Cc1ccc(S(=O)(=O)N(CC[C@@H]2C[C@H]2c2cc3ccccc3o2)C(=O)NC2CCCCC2)cc1", "growth": "100% (inactive)"},
      {"compound": "CC(C)CCC[C@@H](C)[C@H]1CCC2C3=CCC4C(=O)C=CC(=O)C4C3CC[C@@]21C", "note": "(stereo not given in full)", "growth": "11.5% (inactive)"},
      {"compound": "Cc1ccc(/C=C(\\C#N)n2nnc3cc(Cl)c(Cl)cc32)cc1", "growth": "7.49% (active)"},
      {"compound": "COc1cc(C2C=C(c3cccc(NC(C)=O)c3)Nc3ncnn32)cc(OC)c1OC", "note": "(stereo not given)", "growth": "25.4% (inactive)"},
      {"compound": "CC(=[N-])N1CCC[C@@H](Nc2c3ccccc3nc3ccccc23)C1.[Cl][Pt].[NH-]CCC[NH-]", "growth": "44.3% (inactive)"},
      {"compound": "O=C(/C=C/C12c3ccccc3C(c3ccccc31)C1C(=O)NC(=O)C12)c1ccccc1", "note": "(stereo not given)", "growth": "25.6% (inactive)"},
      {"compound": "COc1cc2ccccc2cc1C(=O)NC(=S)Nc1ccc(-c2nc3ccccc3[nH]2)cc1", "growth": "75.2% (inactive)"}
    ]}
  ]
}
